Assay results published in PMC5540273 (PLoS ONE, 2017).
Several values for one entry are separate records, joined by “and”; a condition that tells them apart may be missing. Equal values may be shown once. Read-outs that look alike come from different tables or passages of the source.

Experiments:
Conditions in all cases: concentration: 1 μM, replicates: in singlicate, n = 1
SGK = tested on: SGK
SIK2 = tested on: SIK2
SIK = tested on: SIK
SLK = tested on: SLK
SNARK = tested on: T1, SNARK
T1 construct: gene NUAK2

SNRK = tested on: SNRK
SRC = tested on: SRC
SRMS = tested on: SRMS
SRPK1 = tested on: SRPK1
SRPK2 = tested on: SRPK2
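Further: KINOMEscan kinase panel screen.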

| SMILES | %Inh (SGK) | %Inh (SIK2) | %Inh (SIK) | %Inh (SLK) | %Inh (SNARK) | %Inh (SNRK) | %Inh (SRC) | %Inh (SRMS) | %Inh (SRPK1) | %Inh (SRPK2) | %Inh (SGK; 1 µM) | %Inh (SIK2; 1 µM) | %Inh (SIK; 1 µM) | %Inh (SLK; 1 µM) | %Inh (SNARK; 1 µM) | %Inh (SNRK; 1 µM) | %Inh (SRC; 1 µM) | %Inh (SRMS; 1 µM) | %Inh (SRPK1; 1 µM) | %Inh (SRPK2; 1 µM) |
| --- | --- | --- | --- | --- | --- | --- | --- | --- | --- | --- | --- | --- | --- | --- | --- | --- | --- | --- | --- | --- |
| O=c1cc(N2CCOCC2)nc2n(Cc3cccc(Cl)c3Cl)c(C3CC3)nn12 [GSK2358994] | 30% | 0% | 0% | 46% | 0% | 0% | 22% | 0% | 17% | 0% |  |  |  |  |  |  |  |  |  |  |
| CN(C1=C(c2ccccc2)C(=O)NC1=O)c1ccccc1 [SB-334860] | 0% | 5% | 7% | 10% | 23% | 0% | 5% | 0% | 10% | 0% |  |  |  |  |  |  |  |  |  |  |
| O=c1cc(N2CCOCC2)nc2n(Cc3cccc(C(F)(F)F)c3)ccn12 [GSK2297543] | 0% | 0% | 0% | 18% | 0% | 0% | 0% | 0% | 24% | 0% |  |  |  |  |  |  |  |  |  |  |
| CC(=O)Nc1ccc(COc2ccc(Nc3ccnc4cc(-c5ccccn5)ccc34)cc2)cc1.Cl [GW440148] | 0% | 0% | 4% | 0% | 15% | 0% | 29% | 88% | 46% | 12% |  |  |  |  |  |  |  |  |  |  |
| CCc1nc(-c2cccc(C)c2)c(-c2ccnc(NCc3ccccc3)c2)s1 | 2% | 10% | 5% | 7% | 0% | 0% | 7% | 1% | 1% | 0% |  |  |  |  |  |  |  |  |  |  |
| CN1c2ccc(NCc3ccc(F)cc3)cc2-c2c(cnn2C)S1(=O)=O | 5% | 11% | 0% | 0% | 0% | 0% | 3% | 0% | 0% | 0% |  |  |  |  |  |  |  |  |  |  |
| Cl.Cl.Cl.Fc1ccc(-c2ncn(C3CCNCC3)c2-c2ccnc(Nc3ccccc3)n2)cc1 [SB-238039] |  |  |  |  |  |  |  |  |  |  | 41% and 0% | 65% and 46% | 1% and 4% | 28% and 0% | 9% and 0% | 0% and 10% | 0% and 4% | 29% and 0% | 7% and 0% | 7% and 0% |
| CN(C(=O)c1ccc(-c2cc(-c3c[nH]nc3-c3ccccn3)ccn2)cc1)C1CCOCC1 [GW810083] | 18% | 0% | 0% | 0% | 0% | 0% | 0% | 0% | 0% | 14% |  |  |  |  |  |  |  |  |  |  |
| CSc1ccc(-c2cc3ncnc(SCC(=O)O)c3s2)cc1 | 0% | 0% | 25% | 0% | 0% | 0% | 0% | 0% | 0% | 100% |  |  |  |  |  |  |  |  |  |  |
| CCCCCc1nc2c(N)ncnc2n1CCCCC [SKF-97255] | 0% | 1% | 8% | 8% | 0% | 0% | 14% | 25% | 0% | 11% |  |  |  |  |  |  |  |  |  |  |
| Cc1c2ccc(N(C)c3ccnc(Nc4cccc(S(N)(=O)=O)c4)n3)cc2nn1Cc1ccccc1.Cl.Cl [GW787226] | 0% | 42% | 72% | 66% | 0% | 0% | 94.7% | 67% | 7% | 0% |  |  |  |  |  |  |  |  |  |  |
| Cn1cc(-c2ccc3c(c2)CCN3C(=O)Cc2ccccc2Cl)c2c(N)ncnc21 [GSK2608885] | 0% | 52% | 96.4% | 99.2% | 89% | 0% | 99.1% | 98.4% | 56% | 0% |  |  |  |  |  |  |  |  |  |  |
| CNc1ncnc2[nH]ncc12 [SKF-18355] | 6% | 0% | 0% | 10% | 0% | 0% | 17% | 22% | 0% | 0% |  |  |  |  |  |  |  |  |  |  |
| COc1ccc(COc2cc(-n3cnc4ccccc43)sc2C(N)=O)cc1 [GSK1024304] | 0% | 0% | 0% | 9% | 2% | 0% | 0% | 0% | 29% | 0% |  |  |  |  |  |  |  |  |  |  |
| COc1ccc(Nc2nccc(N3CCC(NC(=O)Nc4cccc(C(C)=O)c4)C3)n2)cc1 (stereo not drawn) [GSK1379731] | 0% | 0% | 0% | 0% | 0% | 0% | 0% | 0% | 6% | 0% |  |  |  |  |  |  |  |  |  |  |
| N#Cc1ccc(-c2cc(-c3c[nH]nc3-c3ccccn3)ccn2)cc1 [GW693028] | 0% | 0% | 0% | 6% | 0% | 0% | 0% | 0% | 0% | 0% |  |  |  |  |  |  |  |  |  |  |
| COc1ccc(Nc2nccc(N3CCC(NC(=O)Nc4cc(C)ccc4C)C3)n2)cc1 (stereo not drawn) [GSK1379741] | 0% | 0% | 0% | 0% | 0% | 0% | 0% | 0% | 27% | 0% |  |  |  |  |  |  |  |  |  |  |

| SMILES | %Inh (SGK) | %Inh (SIK2) | %Inh (SIK) | %Inh (SLK) | %Inh (SNARK) | %Inh (SNRK) | %Inh (SRC) | %Inh (SRMS) | %Inh (SRPK1) | %Inh (SRPK2) | %Inh (SGK; 1 µM) | %Inh (SIK2; 1 µM) | %Inh (SIK; 1 µM) | %Inh (SLK; 1 µM) | %Inh (SNARK; 1 µM) | %Inh (SNRK; 1 µM) | %Inh (SRC; 1 µM) | %Inh (SRMS; 1 µM) | %Inh (SRPK1; 1 µM) | %Inh (SRPK2; 1 µM) |
| --- | --- | --- | --- | --- | --- | --- | --- | --- | --- | --- | --- | --- | --- | --- | --- | --- | --- | --- | --- | --- |
| NCCNS(=O)(=O)c1ccc(-c2ccnc3[nH]ccc23)cc1 [GSK977617] |  |  |  |  |  |  |  | 0% |  |  | 45% and 33% | 12% and 0% | 21% and 0% | 89% and 75% | 89% and 82% | 16% and 0% | 11% and 0% |  | 87% and 65% | 6% and 0% |
| c1ccc(-c2cc(-c3c[nH]nc3-c3ccccn3)ccn2)cc1 [GW576604] | 0% | 0% | 0% | 0% | 0% | 0% | 0% | 0% | 24% | 9% |  |  |  |  |  |  |  |  |  |  |
| O=C(NCCCN1CCOCC1)c1cccc(Nc2nccc(Nc3ccc(Oc4ccccc4)cc3)n2)c1 [GW663929] | 1% | 12% | 68% | 8% | 22% | 0% | 81% | 97.5% | 25% | 19% |  |  |  |  |  |  |  |  |  |  |
| Cc1nnc(-c2ccc(C)c(-c3ccc(C(=O)Nc4ccc(NS(C)(=O)=O)cc4)cc3)c2)o1 [GW702865] | 2% | 0% | 0% | 0% | 1% | 0% | 0% | 2% | 23% | 34% |  |  |  |  |  |  |  |  |  |  |
| Nc1nc(-c2ccc3c(N)n[nH]c3c2)cc(N2CCCC2)n1 [GSK2227430] | 0% | 0% | 0% | 0% | 3% | 0% | 0% | 0% | 4% | 0% |  |  |  |  |  |  |  |  |  |  |
| NS(=O)(=O)c1cccc(-c2ccc3ncc(N4CCOCC4)nc3c2)c1 [GSK1535721] | 9% | 0% | 0% | 2% | 1% | 0% | 0% | 6% | 0% | 0% |  |  |  |  |  |  |  |  |  |  |
| COc1cc2ncn(-c3cc(OCc4sccc4Cl)c(C(N)=O)s3)c2cc1OC [GSK448459] | 0% | 13% | 8% | 99% | 80% | 0% | 0% | 0% | 88% | 0% |  |  |  |  |  |  |  |  |  |  |
| NCC(NC(=O)c1cc(-c2cn[nH]c2)c(-c2ccnc3[nH]ccc23)s1)c1ccccc1.O=C(O)C(F)(F)F.O=C(O)C(F)(F)F (stereo not drawn) [GSK1325775] | 74% | 0% | 0% | 0% | 92.2% | 0% | 0% | 0% | 81% | 22% |  |  |  |  |  |  |  |  |  |  |
| NS(=O)(=O)CCc1cccc(Nc2nccc(-c3c(-c4cccc(NC(=O)c5c(F)cccc5F)c4)nn4ccccc34)n2)c1 [GSK336735] | 0% | 37% | 94.7% | 97.7% | 86% | 0% | 97.8% | 98.8% | 62% | 0% |  |  |  |  |  |  |  |  |  |  |
| O=C(Nc1n[nH]c2cc(-c3cccc(F)c3)ccc12)C1CC1 [SB-735464] | 13% | 0% | 0% | 11% | 0% | 0% | 0% | 18% | 36% | 4% |  |  |  |  |  |  |  |  |  |  |
| CC(C)(CN)c1nc(-c2ccc(Cl)c(O)c2)c(-c2ccncc2)[nH]1.O=C(O)C(F)(F)F [SB-477794] |  |  |  | 99.3% |  |  | 99.9% |  |  |  | 23% and 3% | 78% and 71% | 21% and 33% |  | 0% and 7% | 11% and 0% |  | 0% and 15% | 17% and 42% | 26% and 74% |
| O=C(Nc1cccc(-c2nn3ncccc3c2-c2ccnc(Nc3cccc(C(F)(F)F)c3)n2)c1)c1c(F)cccc1F [GSK299495] | 1% | 0% | 0% | 81% | 0% | 0% | 56% | 21% | 0% | 16% |  |  |  |  |  |  |  |  |  |  |
| O=c1cc(N2CCOCC2)nc2n(Cc3cccc(F)c3)ccn12 [GSK2297430] | 0% | 2% | 4% | 18% | 0% | 0% | 12% | 0% | 23% | 0% |  |  |  |  |  |  |  |  |  |  |
| Nc1nccc(-c2c(-c3ccc(F)cc3)ncn2C2CCN(CC(F)(F)F)CC2)n1 [SB-236560] | 25% | 0% | 0% | 0% | 0% | 16% | 0% | 0% | 19% | 41% |  |  |  |  |  |  |  |  |  |  |
| COc1ccc(S(=O)(=O)NC2CCN(c3cc(C)nc(Nc4cccc(C#N)c4)n3)CC2)cc1.O=C(O)C(F)(F)F [GSK1653539] | 0% | 0% | 0% | 8% | 0% | 0% | 0% | 0% | 0% | 0% |  |  |  |  |  |  |  |  |  |  |
| COc1ccc(Nc2ncc(C#N)c(Nc3ccccc3C(N)=O)n2)cc1N1CCN(C)CC1.Cl [GSK1558669] | 87% | 96.4% | 98.7% | 100% | 99.8% | 85% | 100% | 99.5% | 99.9% | 66% |  |  |  |  |  |  |  |  |  |  |
